HCMV inh = human cytomegalovirus inhibition; 4.5% of 410,000 active; HFF cells, HCMV-luciferase reporter, 72 h; hits give low values; activity change, negative = inhibition, % at 57.5 µM; in the data active = activity change below about -60%; inconclusive = no clear call, values can overlap the other calls; inactive = above about -39%
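Compounds were evaluated in HFFs infected with an HCMV luciferase reporter virus (MOI 1 PFU/cell). Luciferase in lysates collected 72 h post infection served as the replication measure.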
Sm TGR block = blocks Schistosoma mansoni thioredoxin glutathione reductase; purified TGR, DTNB reduction, TNB absorbance 405 nm; 3% of 360,000 active; Q962Y6; Potency, µM (top dose mostly 114 µM), actives largely listed as inhibitors; note: nearly all actives have a fitted effect of over 60% in size
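TGR 20 nM + NADPH 100 uM (dispensed conc.), cpd preinc 15 min RT; start with NADPH (500 uM addition) then DTNB (15 mM addition). Kinetic TNB absorbance, 405 nm filter. Four-parameter Hill fit across titration.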
Pf growth 48h = P. falciparum growth inhibition at 48 hours (one generation); P. falciparum luciferase growth in erythrocytes, 48 h; 5.9% of 310,000 active; Potency, µM (titrated, usually from 28.7 µM), most hits filed as inhibitors
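Luciferase-expressing parasites in RBCs, 2% Hct / 0.1% parasitemia final; RPMI 1640 + 0.5% Albumax; 37 C, 5% CO2, one generation; luminescence read-out, lower signal = inhibition.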
Giardia FBPA inh = blocks Giardia fructose-bisphosphate aldolase activity. A8B2U2. purified Giardia FBPA. Potency, µM (titrated, usually from 59.6 µM), hits mostly inhibitors. 0.71% of 290,000 active. AID 2451; note: nearly all actives have a fitted effect of over 55% in size
Target sequence (A8B2U2 whole entry, looked up): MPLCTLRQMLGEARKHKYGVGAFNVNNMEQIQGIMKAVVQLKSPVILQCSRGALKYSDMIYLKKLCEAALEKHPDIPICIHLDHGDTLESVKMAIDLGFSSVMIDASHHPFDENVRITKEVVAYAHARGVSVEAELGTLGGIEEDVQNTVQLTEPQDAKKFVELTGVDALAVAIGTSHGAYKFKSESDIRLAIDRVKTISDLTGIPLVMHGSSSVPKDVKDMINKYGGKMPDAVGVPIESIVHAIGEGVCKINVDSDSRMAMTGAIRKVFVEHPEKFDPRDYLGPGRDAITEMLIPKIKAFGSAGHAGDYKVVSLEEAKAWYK
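Giardia FBPA (40 nM reagent) was preincubated 10 min at RT with compound (up to 57.5 uM final), then substrate plus GAPDH/TPI/NAD/arsenate coupling system with diaphorase/resazurin was added; resorufin fluorescence (525/598 nm) was read after 20 min.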
Pf growth 96h = P. falciparum growth inhibition at 96 hours; AID 504834; Potency, µM (top dose mostly 28.7 µM), usual class: inhibitors; P. falciparum luciferase reporter growth, 96 h; 6.9% of 320,000 active
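Infected RBCs, 2% Hct / 0.05% parasitemia final; luciferase-reporter P. falciparum; cpd 96 h, 37 C, 5% CO2; luciferase detection reagent; luminescence.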
Hits are given with their value; i = inactive; ? = inconclusive; nt = not tested or not shown; [ ] = another dose, or the depositor's remark. Shown are actives, neighbours in structure and some others; about 14% of the full set was active somewhere. Unless noted, calls come from the whole dose curve; as a rule, active = well fitted curve in the direction sought with a large enough effect; inconclusive = small, poorly fitted or top-dose-only effect, or another doubt; inactive = no such curve, though single readings can be large; an effect the other way counts as inactive or inconclusive.

SMILES | HCMV inh | Sm TGR block | Pf growth 48h | Giardia FBPA inh | Pf growth 96h
Cc1nn(Cc2ccccc2)c(Cl)c1/C=N/NC(=O)CNc1cccc(C(F)(F)F)c1 | i | i | ? | i | 12µM
CCN(CC)CCN1C(=O)C(O)=C(C(=O)c2cccs2)C1c1ccc(C)o1 (stereo not given) | i | 28µM | i | i | ?
CC(C)(C)OC(=O)NCCCCCc1nnc(SCc2ccc(F)cc2)o1 | -66.8 | i | ? | i | ?
O=C1N[C@@H](Cc2ccccc2)C(=O)N2[C@@H]3N(S(=O)(=O)c4ccccc4)c4ccccc4[C@]3(Br)C[C@@H]12 | i | nt | nt | nt | nt
CCc1nc2ccc(C(=O)Nc3cccc(OCC(=O)N(C)C)c3)cn2c1N(C)C(=O)c1ccncc1 | i | nt | nt | nt | nt
CCOc1ccccc1CNC(=O)CCCn1ccc2cc(S(=O)(=O)N3CCCC3)ccc21 | i | i | ? | nt | ?
Cc1ccc(NC(=O)COC(=O)c2ccccc2F)cc1S(=O)(=O)N1CCCCC1 | i | i | i | nt | i
O=c1[nH]c(=O)n(C(c2ccccc2)(c2ccccc2)c2ccccc2)cc1N(CCO)CCO | i | nt | nt | nt | nt
O=[N+]([O-])c1cc(S(=O)(=O)Nc2ccc(Cl)cc2)ccc1N/N=C/c1ccncc1 | -102 | i | ? | i | ?
Cc1sc2c(c1C)CN(C1CC(C)(C)NC(C)(C)C1)CN2C(=O)c1ccco1 | nt | 25.1µM | ? | i | i
CCOC1(NC(=O)c2ccccc2)C(C)=CC(=O)C=C1C | i | 25µM | i | i | i
CC(O)(c1ccc(F)c(F)c1)c1nc(-c2ccc(S(C)(=O)=O)cc2)cs1 (stereo not given) | i | nt | nt | nt | nt
CCC(CC)NC(=O)c1cccc([N+](=O)[O-])c1C | i | i | i | i | 1.3µM
CC(=O)c1ccc(NS(=O)(=O)c2cc3[nH]c(=O)c(=O)[nH]c3cc2C)cc1 | i | i | nt | nt | nt
CCOC(=O)c1c(C)[nH]c(CCC(=O)Nc2ccccc2C(=O)OC)c1C | -73 | i | nt | nt | nt
COc1cccc(Cn2c(=O)c(-c3ccc(Cl)cc3)nc3cnc(N(C)C)nc32)c1 | nt | nt | nt | i | nt
CC[n+]1c(/C=C2\Sc3ccccc3N2C)ccc2cccc(C)c21 | -101 | nt | ? | i | i
CCC(CC)C(=O)Nc1cc(-c2cccc(C)c2)nn1-c1ccccc1 | i | i | nt | nt | nt
COCCNC(=O)C(=O)Nc1ccc2c(c1)N(S(=O)(=O)c1cccs1)CCC2 | i | i | i | nt | ?
Cn1c(-c2ccccc2)cnc1NCc1ccccc1 | i | i | i | ? | i
CCC(Sc1nc2ccsc2c(=O)n1Cc1ccc(C(=O)O)cc1)C(=O)Nc1cc(Cl)ccc1C (stereo not given) | -94.6 | nt | nt | nt | nt
COc1ccccc1C1=NN(C(=O)c2ccccc2)C(c2ccc(Br)cc2)C1 (stereo not given) | nt | i | 3.7µM | i | i
Cc1nc(N)nc(N)c1-c1ccc(Cl)c(Cl)c1 | -98 | nt | nt | nt | nt
CC(=O)N1CCN(C(=O)c2[nH]c(C(F)(F)F)nc2-c2ccccc2)CC1 | i | nt | nt | nt | nt
CC12CCC(O)CC1CCC1C2CCC2(C)C(C3=CC(=O)OC3)C(O)CC12O (stereo not given) | -97.3 | nt | nt | nt | nt
SMILES | HCMV inh | Sm TGR block | Pf growth 48h | Giardia FBPA inh | Pf growth 96h
CCCCNc1c(-c2ccc(OC)c(SC(C)CC)c2)nc2cnccn12 (stereo not given) | i | nt | nt | nt | nt
CC(C)(C)n1ncc2c(=O)n(CC(=O)c3ccccc3)cnc21 | i | ? | i | i | 2.08µM
COc1ccc(-n2c(O)c(/C=N/Nc3nc(C)cc(C)n3)c3ccccc3c2=O)cc1OC | -93.6 | i | ? | i | ?
COc1ccc(CC(=O)NNC(=O)CCC(=O)Nc2cc(C)ccc2C)cc1 | -104 | nt | i | i | i
COc1ccc(C(=O)/C=C/c2ccc(N(C)C)cc2)c(OC)c1 | i | i | ? | i | 2.1µM
Cc1ccc(CNC(=O)C2(C)CCN2C(=O)Cc2ccc(-c3ccccc3)cc2)cc1 (stereo not given) | i | nt | nt | nt | nt
COc1cc2nc(N3CCN(C(=O)C4COc5ccccc5O4)CC3)nc(N)c2cc1OC (stereo not given) | i | i | 4.7µM | i | 3.7µM
Cc1cc(N2CC(C)OC(C)C2)n2cc(-c3ccccc3)nc2n1 (stereo not given) | -98.5 | i | ? | i | ?

Screens as filed in PubChem.
